# Bioassay records: PubChem BioAssay, several laboratories
# Y pestis TopoI – Yersinia pestis topoisomerase I inhibitors, primary screen, biochemical, cleavage product accumulation, plate reader, single point. DNA topoisomerase I (Yersinia pestis CO92). activity, % at 10 µM. Y. pestis Topo-I cleavage product accumulation. 360,000 compounds, 0.064% hits; in the data active = activity above about 50%, passing the limit was not always enough
# PrP UTR inh – inhibition of PrP 5' UTR reporter expression; cell-based PrP 5' UTR mRNA reporter, plate reader; inhibition, % (no concentration beside the values); 340,000 compounds, 0.35% hits; in the data active = inhibition above about 52%; note: 0 = median of the neutral control wells
# PfHsp40 rescue – rescue of yeast from PfHsp40 toxicity, primary screen, S. cerevisiae, ATP luminescence; growth rescue, % at 12.5 µM; 340,000 compounds, 0.68% hits; S. cerevisiae expressing PfHsp40, growth rescue; AID 504582, 2011; in the data active = growth rescue above about 28%, passing the limit was not always enough;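 note: yeast W303a lacking pdr1 and pdr3 grown in galactose medium; growth measured after three days at 30 °C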
# Sa RN4220 lethal – growth inhibition of S. aureus RN4220, primary screen, OD600. 16 h. inhibition, % (test concentration not listed). 330,000 compounds, 0.33% hits; in the data active = inhibition above about 85%;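 note: plate controls were untreated cells for no effect and reference antibiotic for full effect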
# ugtP null kill – growth inhibition of ugtP-null S. aureus, primary screen, RN4220 ugtP deletion, OD600; 16 h; growth inhibition, % (no concentration beside the values); 330,000 compounds, 0.54% hits; AID 1259309, 2017; in the data active = growth inhibition above about 68%;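 note: plate controls were untreated wells for no effect and antibiotic for full effect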
# BJeLR viability – MLPCN primary cell-based screen for lethality selective to Ras in HRASV12 cells; BJeLR (HRASV12) viability, CellTiter-Glo ATP luminescence, 48 h; inhibition, % (test concentration not listed); 300,000 compounds, 0.17% hits; AID 1554, 2009; in the data active = inhibition above about 50%
# An asterisk follows results filed as active; u = inconclusive; x = no result shown. In the library only some 1.4% were active in any assay of this set; here they are far more common.
SMILES,Y pestis TopoI,PrP UTR inh,PfHsp40 rescue,Sa RN4220 lethal,ugtP null kill,BJeLR viability
COc1ccc(-c2cc3nc(-c4ccccc4)cc(N4CCC(O)CC4)n3n2)cc1,25,0,1,-10,90*,-4
C/C(=N\NC(=S)NCc1ccccc1)c1cccc(Br)c1,28,-21,136*,x,x,5
COc1ccc(CCn2c(C3CCCCC3)nc3c(c(=O)c4ccccc4n3C)c2=O)cc1OC,2,-14,104*,2,2,-11
CC(C)Cn1c(=O)c(C(=O)Nc2ccccc2S(N)(=O)=O)c(O)c2ccccc21,-6,-8,0,82,62,5
Cc1nn(-c2ccccc2)c(N2CCCC2)c1/C=N/NC(=O)c1ccccc1O,6,-8,1,x,x,1
Oc1ccc(-c2cc(-c3ccc(O)cc3)nc(-c3ccccc3)n2)cc1,-1,3,2,97*,100*,-3
O=[N+]([O-])c1cc(C(F)(F)F)ccc1NCCNC(=S)Nc1ccc(Cl)cc1,-1,-20,u,85*,90*,3
CC1OC(OC2C(=O)c3c(O)cc(O)cc3OC2c2ccc(O)c(O)c2)C(O)C(O)C1O (stereo not drawn),x,x,x,2,1,x
CC1CCc2nc(C(C#N)=Cc3ccncc3)sc2C1 (stereo not drawn),x,x,x,5,-2,x
C[N+](C)(C)CCOP(=O)(O)OP(=O)([O-])OCC1OC(n2ccc(N)nc2=O)C(O)C1O (stereo not drawn),x,x,x,6,1,x
CCCCC/C=C/C1=CC(=O)C[C@H](c2ccc(OC)cc2)C1,16,-2,44*,-4,23,x
Cc1ccccc1CN1CC2CC(c3cnc(N4CCOCC4)s3)N3CCC[C@@]23C1=O (stereo partly drawn),x,x,x,2,-3,x
OCCN(CCO)c1cc2c3ccccc3ccc2c2ccccc12,-31,-21,529*,-12,-14,x
COC(=O)C1=C(c2ccc(F)cc2OCc2ccccc2)CC2CCC1N2C(=O)NCc1ccc2c(c1)OCO2 (stereo not drawn),x,x,x,-7,1,x
c1ccc(CC2CNCCN2CCc2cccc3ccccc23)cc1 (stereo not drawn),x,x,x,-4,-24,x
O=C(NN=CC=Cc1ccccc1)c1cc2c(ccc3ccccc32)o1,x,x,x,2,-1,x
Cc1noc(C)c1NC(=O)N(C)CC1Oc2ccc(NC(=O)CCC(F)(F)F)cc2C(=O)N(C(C)CO)CC1C (stereo not drawn),x,x,x,4,-8,x
Oc1cccc(-c2nc3c4c(ncn3n2)-c2ccccc2CC42CCCC2)c1,-2,-18,0,31,89*,3
CCOC(=O)CN1C(=O)NC(c2ccccc2)C(C(C)=O)C1C (stereo not drawn),x,x,x,5,0,x
Clc1cc2cccnc2c2ncccc12,5,-9,116*,-4,-7,x
CN(C)S(=O)(=O)c1ccc(N2CCCC2)c(C(=O)NNC(=O)c2ccc(Br)cc2)c1,-10,2,0,12,-4,6
N#C/C(N=Nc1ccccc1O)=N\Nc1ccccc1O,-40,-29,u,x,x,56*
COc1ccc(Cl)cc1C(=O)NN=C1CCCC1,6,-14,82*,6,14,-8
COc1ccc(C=Cc2nc(-c3ccccc3O)n(-c3ccccc3)n2)cc1,x,x,x,5,-2,x
COC(=O)CSc1nc(SCc2ccc(C)cc2)nc2c1CCCC2,58*,-23,12,10,39,-3
SMILES,Y pestis TopoI,PrP UTR inh,PfHsp40 rescue,Sa RN4220 lethal,ugtP null kill,BJeLR viability
O=C(C(=C([O-])c1ccccc1)[n+]1ccccc1)c1ccc([N+](=O)[O-])cc1,x,x,x,-2,-8,x
C#CCNC(=O)C1=CC(C2CCCCC2)C(CCCO)C(OCC)O1 (stereo not drawn),x,x,x,4,3,x
COc1cccc2c1C(=N)c1c(O)c3c(c(O)c1C2=O)CC(O)(C(C)=O)CC3OC1CC(N)C(O)C(C)O1 (stereo not drawn),231*,22,-3,x,x,x
COc1ccccc1N1C(=O)C(Cl)=C(Nc2ccccc2O)C1=O,-14,-30,92*,x,x,-5
CCC(=O)NC(c1ccc(C)cc1)c1cc([N+](=O)[O-])c2cccnc2c1O (stereo not drawn),9,7,-1,94*,95*,12
Cc1ccc(NC(=O)/C=C/c2ccc([N+](=O)[O-])s2)cc1,-3,-45,0,x,x,59*
O=C(O)c1ccccc1NSc1ccccc1[N+](=O)[O-],-8,-5,0,13,-8,4
Cc1onc(-c2ccccc2)c1C(=O)NNC(=S)NC(=O)c1ccc2c(c1)OCO2,-5,-20,48*,29,22,-7
ClC(Cl)(c1nnnn1-c1ccccc1)c1nnnn1-c1ccccc1,10,-18,13,100*,100*,x
Cc1ccc(C(=O)NCCCn2ccnc2)cc1[N+](=O)[O-],-6,8,0,2,10,8
COc1ccc(C2C3C(=O)N(C(C)(C)C)C(=O)C3[C@]3(C)C(=O)N(c4ccccc4)C(=O)N23)cc1 (stereo partly drawn),x,x,x,5,0,x
O=C(C1=CC(c2ccc3c(c2)OCO3)CC(OCc2ccc(CO)cc2)O1)N1CCOCC1 (stereo not drawn),x,x,x,6,1,x
COc1ccc(N/N=C(\C#N)C(N)=O)cc1,1,-21,47*,x,x,7
O=C1NC(Cc2ccccc2)COC(=O)C(Cc2ccc(F)cc2)CCC=CCC1CC(=O)N(CCO)Cc1ccccc1 (stereo not drawn),x,x,x,-5,10,x
OCCC#Cc1c(-c2ccsc2)sc2ccccc12,5,-9,56*,-3,13,-4
Cc1ccc(NC(=O)CCC(=O)N/N=C/c2cc([N+](=O)[O-])ccc2O)cc1,0,-11,-1,x,x,-2
CCOc1cccc(N2C(=O)CC(N(CCc3ccc(OC)c(OC)c3)C(=O)CC)C2=O)c1 (stereo not drawn),0,2,3,-6,-6,6
